These results are taken from PubChem BioAssay AID1734 (Vanderbilt High Throughput Screening Facility, 2009).

This experiment in a line: KCC2 and NKCC1 inhibition by rubidium flux, cell-based, NKCC1 counter-screen (AID 1734). Particulars: KCC2-expressing cells, NKCC1 counter-screen, at 5 µM.
For orientation: inhibition means the share of the control response that was lost under treatment. High values mean a strong effect, low ones a weak effect. For `O=C(/C=C/c1ccccc1)Nc1scc(-c2ccccc2)c1C(=O)O`, the inhibition is 25.2%.

The compound `O=C(CN1C(=O)NC2(CCCC2)C1=O)Nc1nc(-c2ccc(F)cc2)cs1` showed an inhibition of 39.2%.

The compound `Cc1nc(CC(=O)Nc2nc(-c3ccccc3)cs2)cs1` yielded an inhibition of 35.5%.

`O=C(NCCOc1ccccc1F)c1ccccc1SCc1ccc(F)cc1`: the inhibition is 34.2%.

The compound `CC1Cc2ccccc2N1C(=O)c1ccc(N2CCCC2)c([N+](=O)[O-])c1` (stereo not given) had an inhibition of 22.9%.

Turning to `Cc1cnc(NC(=O)CSc2nnc(Cc3ccccc3)o2)s1`, the inhibition is 9.9%.

Consider `CN(Cc1ccccc1)S(=O)(=O)c1ccc(Cl)c(C(=O)NCCc2ccccn2)c1`, for which the inhibition came to 44.4%.

Compound `O=C(CCS(=O)(=O)Cc1ccccc1)Nc1nc2c(s1)CCCC2` returned an inhibition of 35.8%.

Take `Cc1ccc(NC(=O)c2ccccc2NS(=O)(=O)c2ccc(Cl)s2)cc1`: the inhibition is 65.1%.

Consider `O=C(OCC(=O)N1CCN(C(=O)c2ccco2)CC1)c1sc2ccccc2c1Cl`, for which the inhibition worked out at 33.3%.

`CCOc1ccc(N2C(=O)C3Sc4[nH]c(=O)sc4C(/C=C/c4ccccc4)C3C2=O)cc1` (stereo not given) returned an inhibition of 67.4%.

In turn, `O=S(=O)(NCc1ccccc1)c1ccc(Cl)c(S(=O)(=O)NCc2ccccc2)c1` had an inhibition of 13.5%.

`Cc1ccc(-c2ccc(S(=O)(=O)NCC3CCCO3)cc2)cc1` (stereo not given) came in with an inhibition of 21.8%.

`CCc1ccc(OCCNC(=O)c2ccccc2SCc2ccc(F)cc2)cc1` returned an inhibition of 45.3%.

`O=C(Cn1cnc2c(nnn2Cc2ccccc2)c1=O)N1CCCc2ccccc21` showed an inhibition of 23.4%.

As to `O=C(Cn1cnc2c(nnn2Cc2ccccc2)c1=O)c1ccc(Cl)cc1`, the inhibition was found to be 25.1%.

Regarding `Cc1csc(NC(=O)CSc2ccc(-c3ccccc3)nn2)n1`, the inhibition was 12.9%.

`O=C(O)CCn1c(SCc2cccc3ccccc23)nc2ccccc21` gave an inhibition of 57.5%.

On to `CCOc1ccc(Nc2n[nH]c(=S)s2)cc1`, for which the inhibition is 44.9%.

`O=C(NCC1CCCN(C(=O)c2cccnc2)C1)c1ccc(-c2ccccc2)cc1` (stereo not given) had an inhibition of 31.2%.

Take `O=C(Cn1cnc2c(nnn2Cc2ccc(F)cc2)c1=O)N1CCCc2ccccc21`: the inhibition turned out to be 28.1%.

With `CCCn1c(N)c(C(=O)CSc2nnc(Cc3ccccc3)o2)c(=O)n(C)c1=O`, the inhibition worked out at 15.4%.

Turning to `CC(C)c1onc(C(=O)N2CCN(Cc3ccccc3)CC2)c1[N+](=O)[O-]`, the inhibition amounted to 6.1%.

For the compound `O=C(Nc1ccc(S(=O)(=O)NCc2ccccc2)cc1)c1ccccc1[N+](=O)[O-]`, the inhibition came to 24.2%.

On to `Cc1ccc(Nc2nnc(SCC(=O)c3cc4ccccc4o3)s2)cc1C`, for which the inhibition turned out to be 46.3%.
